Experimental data published in ChEMBL document CHEMBL4513216, “Probing the Open Global Health Chemical Diversity Library for Multistage-Active Starting Points for Next-Generation Antimalarials” (ACS Infect Dis, 2020).
In all, about 69,000 compounds went through this assay and about 8,600 (12%) showed an effect of 50% or more. This excerpt belongs to a sample that is enriched for strong results.

System: Plasmodium berghei
Assay: Screen against P. berghei liver stage (PbLuc), transformed with Luciferase, at 10uM
Format: functional, HepG2
Conditions: tested at 10 uM

| Compound | INHIBITION [%] |
| --- | --- |
| Cc1cccc2c1cnn2CCCNC(=O)CCCC(=O)O | 60.1 |
| CC(C)c1sc(Br)nc1C(=O)NCc1ccncc1 | 45.3 |
| CCn1cnnc1CNC(=O)c1cc(Cl)ccc1O | -35.1 |
| Cc1ncc(CN2CCOC(c3ccc(-c4cnn(C)c4)cn3)C2)s1 (stereo not drawn) | -6.92 |
| Cc1noc(C)c1CN1CCN(CC2CC2)c2ncccc2C1 | 47.2 |
| CC(C)c1nc(CNC2CCN(C(=O)OC(C)(C)C)CC2)cs1 | 47 |
| COc1ccc(-c2cnc(N(C)C)nc2C2CNCCO2)cc1 (stereo not drawn) | 21.7 |
| CCNC(=O)C1CCN(c2nccc(C3CCCC3)n2)C1 (stereo not drawn) | -2.34 |
| O=C(COc1cccc(Cl)c1)N1CCOCC(O)(CN2CCCC2)C1 (stereo not drawn) | -18.9 |
| CCCOCCN1CCN(c2ncnc3[nH]ccc23)CC1 | -24 |
| COc1ccc2c(c1)CCN(CCC(=O)NC1CCCCC1)CC2 | 6.8 |
| O=C(CCc1ccccc1)N1CCCCC1Cn1cccn1 (stereo not drawn) | 29.4 |
| NCCc1cn(Cc2ccccn2)c2ccccc12 | -18.2 |
| CN(C)c1cc2c(nn1)CCN(C(=O)C1COc3ccccc3C1)C2 (stereo not drawn) | 20.2 |
| O=C(NCCNc1ncccn1)c1scnc1Cl | 11.9 |
| N#Cc1cccc(N2CC3(CCN(C(=O)c4ccncc4)C3)CC2=O)c1 (stereo not drawn) | 21.5 |
| Cc1ccc(CN2CCC3(CCC3NC(=O)c3ccn(C)c3)CC2)s1 (stereo not drawn) | -6.39 |
| Cc1cc(F)cc(S(=O)(=O)NC(=O)CCc2cncc(F)c2)c1 | 38.9 |
| CC(C)N(C)Cc1cnc2n1CCN(Cc1ccsc1)C2 | 21.4 |
| Cc1cccc(CN2CCCC3(CCN(CC(=O)N(C)C)C3=O)C2)n1 (stereo not drawn) | 27.6 |
| Nc1nc(CCC(=O)N2C[C@H](c3ccccc3)[C@@H](N)C2)cs1 | 51 |
| Fc1cnc(N2CCCC3(CCN(Cc4cccs4)C3)C2)nc1 (stereo not drawn) | 57.9 |

| Compound | INHIBITION [%] |
| --- | --- |
| Cc1nc(C)n(CC2CN(CCOc3cccc(C#N)c3)CCO2)n1 (stereo not drawn) | -5.07 |
| CN1CC2(CCCN(Cc3cccc(Oc4ccccc4)c3)C2)OC1=O (stereo not drawn) | 42.5 |
| CNc1ccc(C(=O)N(C)Cc2ccc3ccccc3n2)cn1 | 69.7 |
| Cc1nnc2n1CCN(Cc1csc(-c3ncccn3)n1)C2 | 26.4 |
| CC(C)(C)c1nc(CN2CCCC2Cn2cccn2)no1 (stereo not drawn) | 60.5 |
| Cc1ccccc1CSc1nc(N)cc(N2CCOC(C(N)=O)C2)n1 (stereo not drawn) | -19.2 |
| COCCN1CCC(C)(c2cc(O)[nH]n2)CC1 | 9.05 |
| CCCn1ncc(CN(Cc2cccnc2)Cc2cccs2)c1C | -4.87 |
| COc1ccc(C(C)NCc2cnnn2C)cc1F (stereo not drawn) | 36.6 |
| Cc1nc(CN2CCn3cc(CNC(=O)C4CCC4)nc3C2)cs1 | -3.1 |
| COCC(=O)N1CCCCC1c1nc(N(C)C)ncc1-c1cc(C)no1 (stereo not drawn) | 17.435 |
| Cc1cc(S(=O)(=O)N2CCCc3cc(Br)ccc32)sc1C(=O)O | 54.3 |
| Cc1nc2cc(NC(=O)Cn3ncc(N4CCCC4)cc3=O)ccc2s1 | 41.2 |
| CN1CC[C@H]2CN(C(=O)COCc3nc4cc(F)ccc4[nH]3)C[C@H]21 | 47.3 |
| Cc1noc(C)c1CN1CC2(CCN(Cc3c[nH]cn3)CC2)CC1=O | -27.6 |
| CN(Cc1cccnc1)C1CC2(CCN(c3ccccn3)CC2)C1 | 47.8 |
| CC1(C)CN=C(N2CCN(CC3CCCO3)CC2)S1 (stereo not drawn) | 25.5 |
| Cc1ccc(CN2CCc3[nH]nc(C(=O)N(C)C)c3C2)o1 | 6.27 |
| Cc1ccc(C(=O)Nc2cn[nH]c2)cc1 | 31.005 |
| CCCN(CC(=O)OC)S(=O)(=O)c1cnc2c(c1)c(C)nn2C | 57.6 |
| CC(CN(C)C)Nc1nc(O)cc(Cc2ccccc2F)n1 (stereo not drawn) | 39.3 |
| CCN1CCN(C(=O)c2cc(NC(=O)c3ccccc3)n(C)n2)CC1 | 75.7 |

| Compound | INHIBITION [%] |
| --- | --- |
| COCC(=O)N1CCOC(c2ccc(N(C)C)cn2)C1 (stereo not drawn) | 50.1 |
| CS(=O)(=O)c1cncnc1C1CCCN(C(=O)Cc2ccccc2F)C1 (stereo not drawn) | 17.985 |
| COc1ccc(Cl)cc1CS(=O)(=O)Cc1nc(C2CC2)no1 | -3.96 |
| CCc1c(C)[nH]c(C(C)(N)CC)nc1=O (stereo not drawn) | 29.7 |
| CCCC(=O)N(CC)C(c1cccnc1)c1ccc2c(c1)CCO2 (stereo not drawn) | 29.4 |
| CCn1cnnc1C1CCN(C(=O)c2cccc(-n3cccc3)c2)CC1 | 20 |
| CN(C)c1ncccc1CNC(=O)NCC(c1cccs1)N(C)C (stereo not drawn) | 23.2 |
| Cc1cccc(S(=O)(=O)N2CSCC2C(=O)NCC2CC2)c1 (stereo not drawn) | -14.3 |
| COCCCC1CCCN(C(=O)CCc2csc(N)n2)C1 (stereo not drawn) | 35.8 |
| Cc1nc(CN2CCCC(NCc3cnn(C)c3)C2)no1 (stereo not drawn) | -10.6 |
| COCCO[C@H]1CCN(C(=O)c2ccoc2C)[C@H]1Cc1cnn(C)c1 | 14.1 |
| CNS(=O)(=O)c1ccc(CN(C)Cc2nc3ccc(F)cc3[nH]2)cc1 | 29 |
| Clc1ccc(OCCCN2CCN(c3cnccn3)CC2)cc1 | 54.4 |
| CC(=O)N(Cc1ncc(C)o1)C1CCN(Cc2ccccc2C#N)C1 (stereo not drawn) | 9.64 |
| O=S(=O)(C1CC1)N1C[C@@H]2CN(Cc3cccs3)CCO[C@@H]2C1 | 34.3 |
| Cn1cnc2c1CCN(Cc1nc(-c3ccco3)no1)C2 | 45.1 |
| O=C(Nc1nnc[nH]1)C(c1cccc(F)c1)N1CCOCC1 (stereo not drawn) | 52.6 |
| O=C(Cc1ccccn1)N1CCC2(CC1)CN(c1ccccn1)CCO2 | 21.7 |
| COC(=O)c1sc(NCc2ccc(N3CCC(O)CC3)c(F)c2)nc1Cl | 91.2 |
| CC1(C(N)=O)CCCN(c2cnccn2)C1 (stereo not drawn) | 53.2 |
| Cc1ccsc1C(=O)N1CCc2ncnc(NC(C)C)c2CC1 | 19.4 |
| COCc1nc(C(=O)N2CCCC(n3cccn3)C2)cs1 (stereo not drawn) | 17.8 |

| Compound | INHIBITION [%] |
| --- | --- |
| Clc1ccccc1C1(c2ccnc(C3CCCC3)n2)CCNCC1 | 94.4 |
| CCn1ccnc1CN1CCN(c2ncnc3ccccc23)CC1 | -66.4 |
| Cc1nc(CN2CCCN(C(=O)CCc3ccco3)CC2)cs1 | 12.7 |
| O=C(c1ccc(S(=O)(=O)NCC(F)F)cc1)N1CC[C@H]2CNC[C@H]21 | 43.7 |
| CC1N(c2cnn(C)c2)C(=O)COC12CCN(c1ncccn1)CC2 (stereo not drawn) | 58.3 |
| Cc1cccc(CN2CCc3nnc(Cn4cccc4)n3CC2)n1 | 23.5 |
| Nc1cc(-c2nccnc2N2CCCC2)c2cc[nH]c2n1 | 58.3 |
| CN(C)C(=O)N1CCC2(CC(=O)N(c3ccc4c(c3)OCO4)C2)C1 (stereo not drawn) | -4.02 |
| CCCc1nc(NCCCOC)c2c(n1)c(C)nn2CC | 29.18 |
| COc1ncc(C(=O)N2CCC3(CC2)C(=O)Nc2ccccc23)cn1 | 12 |
| N#Cc1cccc(CN2CC[C@@H]3[C@@H]2CC(=O)N3CCN2CCCC2)c1 | 21.8 |
| CC(C)(C)c1nccc(N2CCC(OCCN3CCCCC3)C2)n1 (stereo not drawn) | 66.5 |
| CCCC(C)NC1CCN(c2ccc(-n3ccnc3C)cc2)CC1 (stereo not drawn) | 52.1 |
| c1ccn(Cc2noc3c2CN(Cc2ccsc2)CC3)c1 | 49.1 |
| CC(C)n1ccnc1CN1CCCN(C(=O)CN(C)C2CC2)CC1 | 40 |
| OCC1(O)CCCN(Cc2nnc(-c3ccccc3)o2)CC1 (stereo not drawn) | 21.2 |
| CC(C)Cc1cc(CNC(=O)c2ccccc2C2CCNC2)no1 (stereo not drawn) | 68.4 |
| O=S1(=O)C[C@@H]2[C@H](C1)N(Cc1cc(Cl)cc(Cl)c1)CCN2CCO | 30.7 |
| CCN1CC(COc2ccccc2)Oc2ncccc2S1(=O)=O (stereo not drawn) | 13.9 |
| COc1ccc(CC(=O)N2CC[C@@H]3NC(=O)CC[C@@H]32)cc1 | -6.46 |
| CC(C)CCNC(=O)c1ccc2c(=O)n(-c3ccccc3)cnc2c1 | 1.8 |
| COc1cccc(NC(=O)NCc2cnn(C)c2)c1 | 13 |

| Compound | INHIBITION [%] |
| --- | --- |
| CCN(CC)S(=O)(=O)CC(=O)N1CCc2ccc(F)cc21 | 67.4 |
| CCCS(=O)(=O)N1CCN(c2ccnc(N3CCCC3)n2)CC1 | 30.1 |
| CC(C)n1nc(CN2CCCC2=O)c2c1CN(C(=O)c1ccc[nH]1)C2 | 7.67 |
| Cc1cc(NC(=O)NCc2cccnc2OC(C)C)no1 | 31.2 |
| CCN(CC)C(=O)CSc1sc2c(O)cc(=O)[nH]c2c1C(N)=O | 4.07 |
| c1ccc2c(c1)CC(N1CCCN(Cc3cccc4nonc34)CC1)C2 | 49 |
| CCCNc1cc(-c2c[nH]nc2C2CCN(C(=O)C3CCC3)C2)ccn1 (stereo not drawn) | 87.35 |
| Cn1nccc1-c1cc(C2CCN(S(C)(=O)=O)CC2)ccn1 | 42.4 |
| Cc1ccc(-c2nc(C(=O)N3CCCC(C(N)=O)C3)cs2)c(C)c1 (stereo not drawn) | -79.45 |
| COc1cccc([C@@]2(O)CC[C@@H]3CN(C(=O)c4c[nH]nc4C)C[C@@H]32)c1 | 15.15 |
| Cc1ccc(CN2CC[C@@H]3[C@@H]2CCN3C(=O)Cc2cccs2)o1 | 93.7 |
| c1cc(CN2CCC(c3ccnc4nccn34)C2)ccn1 (stereo not drawn) | 35.7 |
| CC(C)(C)C(=O)NCCCn1cncn1 | -21.9 |
| COCCCNC(=O)CN(C)C(=O)c1ccc(OC)cc1O | 7.925 |
| CCc1ccc(NC(=O)N2C[C@@H]3C[C@H](C(=O)NC)[C@H](C2)O3)cc1 | 15 |
| CSCC(=O)N(C)Cc1ccccc1 | 47.4 |
| CC(C)N1CCC2(CCNCC2)C1=O | -25.8 |
| CCc1cnc2c(c1Nc1ccncc1)c(=O)n(C)c(=O)n2C | 27.6 |
| CCN1CCOCC2(CCCN(C(=O)c3conc3C)C2)C1 (stereo not drawn) | 12.4 |
| CNC(=O)[C@@H]1C[C@@H](NC(=O)c2ccc(OC)o2)CN1Cc1sccc1C | 20.8 |
